The values below come from PubChem BioAssay (NCI).

Test [1] is described as follows: NCI Yeast Anticancer Drug Screen. Data for the rad50 strain (AID 155).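 Further: 0% = growth of vehicle-only cultures of the same strain.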 The following applies: S. cerevisiae rad50 strain growth inhibition, stronger effect = higher value. Put shortly: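 Compounds were tested on a yeast strain with an engineered DNA damage repair alteration; the reported value is growth inhibition normalised to vehicle treatment.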
Test [2] can be described thus: NCI Yeast Anticancer Drug Screen. Data for the mec2-1 strain (AID 157). The following applies: S. cerevisiae mec2-1 strain, stronger effect = higher value. In a few lines: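 Compounds were applied to mec2-1 yeast cells. Their growth was then compared with that of vehicle-treated cultures to give growth inhibition.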
Test [3] in a line: NCI Yeast Anticancer Drug Screen. Data for the sgs1 mgt1 strain (AID 161).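 Further: 0% = growth of cultures given vehicle only.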 The conditions noted are these: S. cerevisiae sgs1 mgt1 strain, stronger effect = higher value. Put shortly: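 Compounds are added to genetically altered yeast, and growth is compared with cultures given vehicle alone to give percent inhibition.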
A short description of test [4]: NCI Yeast Anticancer Drug Screen. Data for the bub3 strain (AID 167). The following applies: S. cerevisiae bub3 mutant strain, stronger effect = higher value. Put shortly: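 Growth of a checkpoint-deficient yeast mutant is measured after compound exposure. Values represent inhibition relative to vehicle.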
A short description of test [5]: NCI Yeast Anticancer Drug Screen. Data for the mlh1 rad18 strain (AID 175). The following applies: S. cerevisiae mlh1 rad18 strain growth inhibition, stronger effect = higher value. Put shortly:
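A repair-deficient yeast strain is exposed to test compound, and growth is scored relative to vehicle-treated controls.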

Test [6] is described as follows: NCI Yeast Anticancer Drug Screen. Data for the cln2 rad14 strain (AID 165).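 Further: 0% = growth equal to vehicle treated cultures.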 The following applies: S. cerevisiae cln2 rad14 strain, stronger effect = higher value. Put shortly: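 Strain: cln2 rad14 yeast, altered in cell cycle control and DNA damage repair. Read-out: growth inhibition vs vehicle.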
[7] abbreviates: at 5.0 µM (retest, dose inferred, filed as 0.5).
Where [8] appears, read: at 50.0 µM (retest, dose inferred, filed as 5.0).

Where “and” joins values, the source holds several entries; their conditions need not be identical. Identical values can stand only once. This is part of a sample that, as a whole, favours compounds with a hit. Of some 79,000 tested, about 15% had one in any assay. Some structures have more than one record in an assay (separate samples or runs), and their calls can disagree. Calls of active or inactive are those of the source. No stated cut-off is given here; in the data, active means growth inhibition above about 70%; inactive means the rest.

Regarding `COc1cc(O)c2c(c1)C(=O)c1cc3c(c(O)c1C2=O)C(OC1OC(C)C(OC)C(O)C1OC)C(OC)C(C)(O)C3=O` (configuration not stated), the growth inhibition in test [1] (setting [7]) is 81% (active); in test [1] (setting [8]), 98% (active); in test [1] (at 50.0 µM), 98.8% (active) and 90.6% (active); in test [2] (setting [7]), 24% (inactive); in test [2] (setting [8]) it was 98% (active); in test [2] (at 50.0 µM), 99.2% (active) and 93% (active). Further, the growth inhibition was 20% (inactive) in test [3] (setting [7]); 98% (active) in test [3] (setting [8]); 99.5% (active) and 92.3% (active) in test [3] (at 50.0 µM); -6% (inactive) in test [4] (setting [7]); 98% (active) in test [4] (setting [8]); 99% (active) and 90.5% (active) in test [4] (at 50.0 µM). In addition, the growth inhibition in test [5] (setting [7]) was 29% (inactive); in test [5] (setting [8]) it was 96% (active); in test [5] (at 50.0 µM), 99.2% (active) and 90.9% (active).
As for `C[N+]1(C)CCC(c2ccccc2)(c2ccccc2)C(=O)C1`, the growth inhibition in test [1] (setting [7]) is -12% (inactive); in test [1] (setting [8]), -8% (inactive); in test [1] (at 50.0 µM), 16.6% (inactive) and 13.2% (inactive); in test [3] (setting [7]), -8% (inactive); in test [3] (setting [8]) it was -2% (inactive); in test [3] (at 50.0 µM), 6.2% (inactive) and 21.8% (inactive). The growth inhibition was -9% (inactive) in test [6] (setting [7]); -11% (inactive) in test [6] (setting [8]); 47.4% (inactive) and -25.8% (inactive) in test [6] (at 50.0 µM); -22% (inactive) in test [4] (setting [7]); -27% (inactive) in test [4] (setting [8]); -8.9% (inactive) and 8.6% (inactive) in test [4] (at 50.0 µM).
As to `COC(=O)C(=O)C(C(=O)C(c1ccccc1)c1ccccc1)c1nc2n(c1O)/C(=N/C(=O)Nc1ccc(Cl)cc1)N=N2` (configuration not stated), the growth inhibition is 0% (inactive) in test [1] (setting [7]); 41% (inactive) in test [1] (setting [8]); 76.6% (active) in test [1] (at 50.0 µM); 6% (inactive) in test [2] (setting [7]); 58% (inactive) in test [2] (setting [8]); 87.2% (active) in test [2] (at 50.0 µM). Moreover, the growth inhibition in test [6] (setting [7]) was -11% (inactive); in test [6] (setting [8]), 30% (inactive); in test [6] (at 50.0 µM), 56.3% (inactive); in test [4] (setting [7]), -1% (inactive); in test [4] (setting [8]), 35% (inactive); in test [4] (at 50.0 µM), 41.2% (inactive). The results for the growth inhibition in test [5] (setting [7]), in test [5] (setting [8]) and in test [5] (at 50.0 µM) were -3% (inactive), 41% (inactive) and 78.5% (active), respectively.
On to `O=C1/C(=C/c2ccc(Cl)cc2)Sc2scc(-c3cccc([N+](=O)[O-])c3)[n+]21`, for which the growth inhibition in test [1] (setting [7]) was 26% (inactive); in test [1] (setting [8]), 99% (active); in test [1] (at 50.0 µM) it was 89.5% (active); in test [2] (setting [7]), 36% (inactive); in test [2] (setting [8]) it was 100% (active); in test [2] (at 50.0 µM) it was 90.4% (active). Further, the growth inhibition in test [6] (setting [7]) is 44% (inactive); in test [6] (setting [8]) it was 98% (active); in test [6] (at 50.0 µM), 90.5% (active); in test [4] (setting [7]), 98% (active); in test [4] (setting [8]) it was 99% (active); in test [4] (at 50.0 µM) it was 89.8% (active). Besides, the growth inhibition in test [5] (setting [7]) is 35% (inactive); in test [5] (setting [8]), 100% (active); in test [5] (at 50.0 µM), 91.8% (active).
As for `O=C1C(=Cc2c[nH]c3ccccc23)C(=O)c2ccccc21`, the growth inhibition is 11% (inactive) in test [1] (setting [7]); 93% (active) in test [1] (setting [8]); -9.1% (inactive) and 69.2% (inactive) in test [1] (at 50.0 µM); -24% (inactive) in test [2] (setting [7]); 96% (active) in test [2] (setting [8]); -6.4% (inactive) and 69.5% (inactive) in test [2] (at 50.0 µM). Further, the growth inhibition in test [6] (setting [7]) was 6% (inactive); in test [6] (setting [8]) it was 83% (active); in test [6] (at 50.0 µM), 2.15% (inactive) and 32.4% (inactive); in test [4] (setting [7]), 3% (inactive); in test [4] (setting [8]) it was 95% (active); in test [4] (at 50.0 µM), -15.7% (inactive) and 62.8% (inactive). Further, the growth inhibition is -1% (inactive) in test [5] (setting [7]); 96% (active) in test [5] (setting [8]); -1.65% (inactive) and 78.5% (active) in test [5] (at 50.0 µM).
Take `CN(C)C(=S)SC(=S)N(C)C`: the growth inhibition in test [1] (setting [7]) was 97% (active) and 96% (active); in test [1] (setting [8]) it was 99% (active) and 98% (active); in test [1] (at 50.0 µM), 97.3% (active) and 99% (active); in test [2] (setting [7]) it was 98% (active) and 94% (active); in test [2] (setting [8]), 99% (active); in test [2] (at 50.0 µM), 98.8% (active) and 98.5% (active). For the same molecule, the growth inhibition in test [6] (setting [7]) was 97% (active) and 50% (inactive); in test [6] (setting [8]) it was 97% (active); in test [6] (at 50.0 µM), 87% (active) and 97.2% (active); in test [4] (setting [7]), 99% (active) and 88% (active); in test [4] (setting [8]), 99% (active) and 98% (active); in test [4] (at 50.0 µM) it was 98.5% (active) and 99.2% (active). For the same molecule, the growth inhibition is 99% (active) and 96% (active) in test [5] (setting [7]); 99% (active) in test [5] (setting [8]); 98% (active) and 98.8% (active) in test [5] (at 50.0 µM).
Consider `COc1cccc2c1C(=O)c1c(O)c3c(c(O)c1C2=O)C[C@@](O)(C(=O)CO)C[C@@H]3OC1CC(N)C(O)C(C)O1` (some centres not stated), for which the growth inhibition was 91% (active) and 50% (inactive) and -5% (inactive) in test [1] (setting [7]); 99% (active) and 94% (active) and 0% (inactive) in test [1] (setting [8]); 92.2% (active) and 94.8% (active) and 20.2% (inactive) in test [1] (at 50.0 µM); 41% (inactive) and 20% (inactive) and -6% (inactive) in test [2] (setting [7]); 99% (active) and 82% (active) and -16% (inactive) in test [2] (setting [8]); 93.7% (active) and 52.2% (inactive) and -26% (inactive) in test [2] (at 50.0 µM). The growth inhibition in test [3] (setting [7]) is 53% (inactive) and 15% (inactive) and 4% (inactive); in test [3] (setting [8]), 99% (active) and 88% (active) and -2% (inactive); in test [3] (at 50.0 µM) it was 94.6% (active) and 88% (active) and 5% (inactive); in test [4] (setting [7]), 57% (inactive) and 2% (inactive) and 22% (inactive); in test [4] (setting [8]), 98% (active) and 72% (active) and 17% (inactive); in test [4] (at 50.0 µM), 93.7% (active) and 88.8% (active) and -40.1% (inactive). Further, the growth inhibition in test [5] (setting [7]) is 69% (inactive) and 44% (inactive) and -8% (inactive); in test [5] (setting [8]), 98% (active) and 84% (active) and -10% (inactive); in test [5] (at 50.0 µM), 92.8% (active) and 89.8% (active) and 46.3% (inactive).
`O=C(O)c1ccc(C(c2ccccc2)c2ccccc2)cc1`: the growth inhibition in test [1] (setting [7]) was -19% (inactive); in test [1] (setting [8]), 100% (active); in test [1] (at 50.0 µM), 97% (active); in test [2] (setting [7]) it was 10% (inactive); in test [2] (setting [8]) it was 100% (active); in test [2] (at 50.0 µM), 97.2% (active). Also, the growth inhibition in test [3] (setting [7]) is 11% (inactive); in test [3] (setting [8]) it was 99% (active); in test [3] (at 50.0 µM) it was 98% (active); in test [6] (setting [7]) it was -11% (inactive); in test [6] (setting [8]) it was 99% (active); in test [6] (at 50.0 µM), 96.3% (active). The growth inhibition was 8% (inactive) in test [5] (setting [7]), 99% (active) in test [5] (setting [8]) and 98% (active) in test [5] (at 50.0 µM).
